Drawing on PubChem BioAssay (NCI), this text covers growth for 8 compounds.

SMILES strings stand for the structures. This is part of a sample that, as a whole, favours compounds with a hit. Of some 83,000 tested, about 20% had one in any assay.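 Interpretation: 100, growth as untreated; towards 0, rising growth inhibition; 0, no net growth; 0 to -100, cell death. Compounds scoring below 10 were considered active.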 Unmarked numbers belong to inactive results. Activity calls are given as the source filed them.

Test systems include EKVX NSCLC; SN12C renal; UO-31 renal; TK-10 renal; CAKI-1 renal; CCRF-CEM leukemia; MOLT-4 leukemia; SR leukemia; RPMI-8226 leukemia; OVCAR-8 ovarian; OVCAR-5 ovarian; OVCAR-4 ovarian; IGROV1 ovarian; OVCAR-3 ovarian; HS 578T breast; NCI/ADR-RES ovarian; T-47D breast; SK-OV-3 ovarian; A498 renal; ACHN renal.
Holding throughout (assay): NCI-60 one-dose screen, 48 h (100 = growth as untreated, 0 = no growth, -100 = all killed)
What all share (conditions): 10 µM unless noted

For the compound `COc1ccc(C(=O)/C=C/c2ccc(Oc3nc(NCCO)nc(N4CCOCC4)n3)c(OC)c2)cc1`, the growth with EKVX NSCLC is 90.1%; in the test on SN12C renal, 86.2%; in the test with UO-31 renal, 67.4%; with TK-10 renal it was 140%; in the test on CAKI-1 renal, 56%; in the test with CCRF-CEM leukemia it was 9.43% (active). Besides, the growth in the test with MOLT-4 leukemia is 10.6%; with SR leukemia, 5.16% (active); in the test with RPMI-8226 leukemia, 9.42% (active); in the test with OVCAR-8 ovarian it was 69.6%; in the test on OVCAR-5 ovarian, 99.9%; with OVCAR-4 ovarian it was 81.8%. The growth with IGROV1 ovarian is 78.6%; in the test on OVCAR-3 ovarian it was 101%; with HS 578T breast, 78.1%; in the test with NCI/ADR-RES ovarian it was 82.9%; in the test with T-47D breast, 94.1%.

Turning to `Nc1nc(N)c2c(n1)NC(c1ccc(F)cc1)CC(c1ccc(Nc3nc(NCCO)nc(Nc4ccc(Cl)cc4)n3)cc1)=N2` (stereo not drawn), the growth in the test with EKVX NSCLC was 42.5%; in the test on SN12C renal, 59.9%; in the test with UO-31 renal it was 34.8%; in the test with TK-10 renal, 111%; with CAKI-1 renal, 40.9%; with CCRF-CEM leukemia it was -13.8% (active). Moreover, the growth was -17.5% (active) in the test with MOLT-4 leukemia; -17.9% (active) in the test with SR leukemia; -37.6% (active) with RPMI-8226 leukemia; 29% in the test on OVCAR-8 ovarian; 72% in the test with OVCAR-5 ovarian; 3.03% (active) in the test on OVCAR-4 ovarian. In addition, the growth with SK-OV-3 ovarian is 84%; with IGROV1 ovarian, -25.9% (active); in the test on OVCAR-3 ovarian it was 14.1%; in the test on HS 578T breast, 42.8%; in the test with NCI/ADR-RES ovarian it was 64.5%; in the test with T-47D breast, 60%.

In the case of `COc1ccc([C@@H]2c3[nH]c4ccccc4c3CC3C(=O)N(C4CCN(Cc5c(F)cccc5F)CC4)CC(=O)N32)c(OC)c1` (stereo partly drawn), the growth with EKVX NSCLC is 51.9% [5.26 µM]; in the test with SN12C renal, 67.5% [5.26 µM]; in the test on UO-31 renal, 39.7% [5.26 µM]; with TK-10 renal, 63.5% [5.26 µM]; in the test with CAKI-1 renal, 40.4% [5.26 µM]; with A498 renal it was 29.4% [5.26 µM]. Also, the growth is 58.1% [5.26 µM] with CCRF-CEM leukemia; 49% [5.26 µM] in the test with MOLT-4 leukemia; 79.4% [5.26 µM] in the test with SR leukemia; 41.3% [5.26 µM] in the test on RPMI-8226 leukemia; 73.4% [5.26 µM] in the test on OVCAR-8 ovarian; 76.7% [5.26 µM] in the test on OVCAR-5 ovarian. Moreover, the growth with OVCAR-4 ovarian was 69.4% [5.26 µM]; with IGROV1 ovarian it was 39.8% [5.26 µM]; in the test on OVCAR-3 ovarian it was 64.1% [5.26 µM]; with HS 578T breast it was 45.1% [5.26 µM]; in the test with T-47D breast, 47.1% [5.26 µM].

On to `O=C(CSc1nnc(-c2ccc3nc(-c4ccc(Cl)cc4)[nH]c3c2)o1)Nc1ccc(C(=O)/C=C/c2ccc(Cl)cc2)cc1`, for which the growth in the test with EKVX NSCLC is 93.8%; with SN12C renal, 84.9%; in the test on UO-31 renal, 75.3%; in the test on TK-10 renal it was 129%; in the test with CAKI-1 renal, 83.6%; in the test on A498 renal, 90.1%. Besides, the growth in the test on CCRF-CEM leukemia is 86.4%; in the test on MOLT-4 leukemia, 77.8%; with SR leukemia, 49.7%; with RPMI-8226 leukemia, 4.95% (active); with OVCAR-8 ovarian, 97.1%; in the test on OVCAR-5 ovarian, 108%. Moreover, the growth with OVCAR-4 ovarian is 101%; with SK-OV-3 ovarian, 110%; in the test with IGROV1 ovarian, 85.5%; in the test on OVCAR-3 ovarian, 121%; in the test with HS 578T breast, 89%; with NCI/ADR-RES ovarian, 105%. Further, the growth in the test on T-47D breast is 87.1%.

On to `COc1ccc(NC2=C(Cl)C(=O)C(C)=C(C)C2=O)cc1OC`, for which the growth is 74.3% in the test on EKVX NSCLC; 88.9% in the test with SN12C renal; 90.3% in the test with UO-31 renal; 170% in the test with TK-10 renal; 89.4% with CAKI-1 renal; 93.2% in the test with A498 renal. The growth in the test on CCRF-CEM leukemia was 15.3%; in the test with MOLT-4 leukemia, 40.1%; in the test with SR leukemia, 84.5%; with RPMI-8226 leukemia, 88.7%; with OVCAR-8 ovarian, 97.5%; with OVCAR-5 ovarian, 103%. Further, the growth in the test with OVCAR-4 ovarian was 22%; with IGROV1 ovarian, 39.7%; in the test on HS 578T breast, 91.2%; with T-47D breast, 23.5%.

On to `CN(C)c1ccc(-c2c(NC(C)(C)C)nc3c(OCCc4ccccc4)cccn23)cc1`, for which the growth with EKVX NSCLC was 8.16% (active); in the test on SN12C renal, 12.5%; in the test with UO-31 renal, 4.11% (active); with TK-10 renal, 52.1%; with CAKI-1 renal, 11.7%; with A498 renal, 24.5%. For the same compound, the growth is 5.5% (active) in the test on CCRF-CEM leukemia; 1.16% (active) in the test on MOLT-4 leukemia; -0.837% (active) in the test on SR leukemia; -27.5% (active) with RPMI-8226 leukemia; 18.7% in the test on OVCAR-8 ovarian; 21.5% with OVCAR-5 ovarian. The growth was 31.3% in the test on OVCAR-4 ovarian; 8.93% (active) with SK-OV-3 ovarian; 23.3% in the test with IGROV1 ovarian; 20.2% in the test on OVCAR-3 ovarian; 23.8% in the test on HS 578T breast; 4.77% (active) in the test with NCI/ADR-RES ovarian. In the test on T-47D breast, the growth was 10.1%.

For the compound `Clc1ccc2c(NCCCn3ccnc3)c3oc4ccccc4c3nc2c1`, the growth in the test with EKVX NSCLC was 16.1%; with SN12C renal it was 33.2%; in the test on UO-31 renal it was 36.2%; in the test with ACHN renal it was 18.1%; in the test with CAKI-1 renal, 22.1%; in the test with A498 renal, 8.07% (active). The growth in the test on CCRF-CEM leukemia is 37.4%; with MOLT-4 leukemia, 13.3%; with SR leukemia, 9.35% (active); with RPMI-8226 leukemia, 26.4%; with OVCAR-8 ovarian it was 32.1%; in the test on OVCAR-5 ovarian, 38.2%. In addition, the growth with OVCAR-4 ovarian was 55%; in the test on SK-OV-3 ovarian it was 104%; with IGROV1 ovarian it was 32.9%; with OVCAR-3 ovarian, 68.4%; in the test on HS 578T breast it was 61.6%; in the test on NCI/ADR-RES ovarian, 45%. For the same compound, in the test on T-47D breast, the growth was 60.1%.

In the case of `Clc1ccc2c(NCCCN3CCOCC3)c3oc4ccc(Cl)cc4c3nc2c1`, the growth is 65.3% with EKVX NSCLC; 40% in the test with SN12C renal; 32.2% in the test with UO-31 renal; 12.1% with ACHN renal; 21.6% in the test on CAKI-1 renal; 49.7% in the test on A498 renal. For the same compound, the growth in the test on CCRF-CEM leukemia was 48.9%; in the test with MOLT-4 leukemia it was 15.4%; in the test on SR leukemia it was 1.24% (active); with RPMI-8226 leukemia, 67.8%; with OVCAR-5 ovarian, 47.4%; with OVCAR-4 ovarian, 87.4%. Moreover, the growth with SK-OV-3 ovarian was 89.3%; in the test with IGROV1 ovarian, 42.9%; in the test on OVCAR-3 ovarian, 104%; in the test on HS 578T breast, 84%; in the test on NCI/ADR-RES ovarian, 42.5%; in the test with T-47D breast, 91.4%.
